VP16 counter = inhibits Gal4-VP16 luciferase reporter, ROR gamma counter-screen | Drosophila S2 Gal4-VP16 UAS-luciferase, luminescence, 20 h | Potency, µM (titrated, usually from 53.6 µM), actives largely listed as inhibitors | 310,000 compounds, 3.5% hits | AID 2546;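 also: Gal4-VP16 expression switched on by copper sulfate through the metallothionein promoter; nearly all actives have a fitted effect of over 50% in size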
IL-1B inflam inh = inflammasome signaling inhibition, IL-1 beta readout; AID 743279; THP-1 LPS/ATP IL-1B secretion, AlphaLISA, 16 h; hits give low values; 360,000 compounds, 4.7% hits; activity change, % at 57.5 µM; in the data active = activity change below about -50%; inconclusive = mostly about -30% to -49%
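Secreted IL-1B measured by AlphaLISA bead assay after 16 h compound exposure of THP-1 cells; compounds (final up to 57.5 uM) added 1 h before LPS (250 ng/mL) and ATP (1.25 mM) stimulation; lower signal means less secretion.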
TDP1 cell noCPT = qHTS for Inhibitors of human tyrosyl-DNA phosphodiesterase 1 (TDP1): qHTS in cells in absence of CPT; DT40 Tdp1-/- hTDP1 cells, no CPT, ATP luminescence, 48 h; Potency, µM (highest dose often 46.2 µM), hits mostly inhibitors; 420,000 compounds, 15% hits; AID 686978, 2013; also: nearly all actives have a fitted effect of over 55% in size
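DT40 Tdp1-/-;hTDP1 cells, no CPT (DMSO vehicle only), 400 cells/well; compounds pin-transferred; ≥48 hr, 37 °C; CellTiter-Glo 30 min RT dark, luminescence read.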
RORgamma inh = inhibitors of mouse ROR gamma transcriptional activity; 310,000 compounds, 5.4% hits; Potency, µM (highest dose often 53.6 µM), most hits filed as inhibitors; Drosophila S2 Gal4-RORgamma UAS-luciferase reporter, 20 h; AID 2551; also: nearly all actives have a fitted effect of over 60% in size
Target sequence (P51450 whole entry, looked up, the tested form may be a part): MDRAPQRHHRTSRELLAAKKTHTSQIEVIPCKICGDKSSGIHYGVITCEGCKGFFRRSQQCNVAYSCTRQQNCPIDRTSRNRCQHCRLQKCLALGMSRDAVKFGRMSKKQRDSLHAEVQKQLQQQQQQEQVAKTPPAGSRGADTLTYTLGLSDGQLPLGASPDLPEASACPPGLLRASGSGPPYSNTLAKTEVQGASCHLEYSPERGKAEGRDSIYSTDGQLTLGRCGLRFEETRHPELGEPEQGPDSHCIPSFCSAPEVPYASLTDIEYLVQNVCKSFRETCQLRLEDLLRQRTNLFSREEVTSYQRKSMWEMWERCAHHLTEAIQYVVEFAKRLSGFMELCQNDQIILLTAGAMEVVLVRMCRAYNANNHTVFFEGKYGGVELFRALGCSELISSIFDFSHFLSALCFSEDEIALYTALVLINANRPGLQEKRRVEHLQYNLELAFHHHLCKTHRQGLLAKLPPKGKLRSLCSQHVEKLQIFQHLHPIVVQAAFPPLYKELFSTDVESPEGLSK
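Drosophila Schneider cells stably carrying a metallothionein-driven Gal4 DBD–ROR gamma fusion and a UAS-Photinus luciferase reporter were exposed to compound for 1 hr, then induced with copper sulfate (700 uM final) for 20 hr at ambient temperature before luminescence reading.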
ELG1 DNA repair = ELG1-dependent DNA repair inhibition; HEK293T ELG1-luciferase reporter, luminescence, 16 h; DNA damage induced by 5-fluorouridine; Potency, µM (titrated, usually from 46.1 µM), hits mostly inhibitors; 330,000 compounds, 2.3% hits; AID 504467; also: nearly all actives have a fitted effect of over 55% in size
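HEK293T cells expressing luciferase-tagged ELG1 (2,000/well) received 5-Fluorouridine plus compound or DMSO for 16 hr at 37 °C. Luciferase was read by ONE-Glo luminescence after 30 min at room temperature.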
DT40 TDP1 CPT = DT40-hTDP1 cell growth loss with CPT; 420,000 compounds, 12% hits; Potency, µM (top dose mostly 46.2 µM), actives largely listed as inhibitors; chicken DT40 Tdp1-/-;hTDP1 cells + 20 nM CPT, ATP luminescence, 48 h; also: nearly all actives have a fitted effect of over 55% in size
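Chicken DT40 Tdp1-/- cells complemented with human TDP1, 400 cells/well, exposed to compounds plus 20 nM camptothecin for at least 48 h at 37 C; viability read as ATP content by CellTiter-Glo luminescence.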
Of the large screens only hits and unclear results are named; the others gave an inactive call. Hits are enriched below; roughly 21% of the tested compounds scored in any of these assays. Unless noted, calls follow the shape of the dose curve; as a rule, active = well fitted curve in the direction sought with a large enough effect; inconclusive = small, poorly fitted or top-dose-only effect, or another doubt; inactive = no such curve, though single readings can be large; an effect the other way counts as inactive or inconclusive.

O=NN(c1ccccc1)c1ccccc1	none (no result: IL-1B inflam inh, TDP1 cell noCPT, ELG1 DNA repair, DT40 TDP1 CPT)
O=c1[nH]c2ccccc2n1C1CCN(C(CCc2ccccc2)c2nnnn2-c2ccc3c(c2)OCCO3)CC1 (stereo unspecified)	IL-1B inflam inh inconclusive, TDP1 cell noCPT 2.9µM, DT40 TDP1 CPT 3.7µM (no result: VP16 counter, RORgamma inh, ELG1 DNA repair)
CCOC(=O)CNC(=O)N1Cc2cc(-c3cccc(F)c3)ccc2-n2nncc2C1	none (no result: VP16 counter, RORgamma inh, ELG1 DNA repair)
Cc1ccc(NC(=O)COC(=O)CCc2c[nH]c3ccccc23)cc1[N+](=O)[O-]	DT40 TDP1 CPT inconclusive
Fc1ccc(CNCCc2c[nH]c3ccccc23)cc1	IL-1B inflam inh -81, TDP1 cell noCPT 4.6µM, RORgamma inh inconclusive, ELG1 DNA repair inconclusive, DT40 TDP1 CPT inconclusive
O=C(Nc1ccc(Cl)cc1)Nc1ccc(Cl)c(C(F)(F)F)c1	TDP1 cell noCPT 3.35µM, DT40 TDP1 CPT 4.73µM (no result: VP16 counter, IL-1B inflam inh, RORgamma inh, ELG1 DNA repair)
CC(C)CCCC(C)C1CCC2C3C(=O)C=C4CC(O)CC[C@@]4(C)C3CC[C@@]12C (stereo partly specified)	none (no result: IL-1B inflam inh, ELG1 DNA repair)
Cc1ccc(S(=O)(=O)Nc2ccc3ncccc3c2[N+](=O)[O-])cc1	TDP1 cell noCPT inconclusive (no result: VP16 counter, RORgamma inh, ELG1 DNA repair)
CCNC(=O)C1CCCN(Cc2cc(C(F)(F)F)ccc2Cl)CC1 (stereo unspecified)	TDP1 cell noCPT inconclusive, DT40 TDP1 CPT 26µM (no result: VP16 counter, RORgamma inh, ELG1 DNA repair)
ClC1=C(Cl)C2(Cl)C3C4CC(C5OC45)C3C1(Cl)C2(Cl)Cl (stereo unspecified)	none (no result: IL-1B inflam inh, TDP1 cell noCPT, ELG1 DNA repair, DT40 TDP1 CPT)
CCCSP(=S)(OCC)Oc1ccc(Cl)cc1Cl (stereo unspecified)	none (no result: IL-1B inflam inh, TDP1 cell noCPT, ELG1 DNA repair, DT40 TDP1 CPT)
CCCCn1c(O)c(C(C)=NCc2cccnc2)c(=O)[nH]c1=O	none
C[C@H]1COC(=O)[C@@H](Cc2ccc(F)cc2)CC/C=C/C[C@H](CC(=O)N(CCO)Cc2ccccc2)C(=O)N1	TDP1 cell noCPT 16.4µM, DT40 TDP1 CPT 16.4µM (no result: VP16 counter, RORgamma inh)
C[C@H]1O[C@H](O[C@H]2[C@H](O)[C@@H](O)[C@@H](O)[C@H](O)[C@@H]2O)[C@@H](N)C[C@@H]1NC(=N)C(=O)O	none (no result: IL-1B inflam inh, ELG1 DNA repair)
COc1ccc(-n2nnnc2C(CCSC)N2CCC(n3c(=O)[nH]c4ccccc43)CC2)cc1 (stereo unspecified)	TDP1 cell noCPT 21µM, DT40 TDP1 CPT inconclusive (no result: VP16 counter, RORgamma inh, ELG1 DNA repair)
COc1cc(C(=O)N2Cc3ccccc3-n3nncc3C2)cc(OC)c1OC	none (no result: VP16 counter, RORgamma inh, ELG1 DNA repair)
N#CCCn1cc(C(=O)Nc2ccc([N+](=O)[O-])cc2)c(-c2ccccc2)n1	none
CN1C(=O)N(C)C(=O)C2(Cc3c(nc4ccccn4c3=O)N3CCC(Cc4ccccc4)CC32)C1=O (stereo unspecified)	none (no result: IL-1B inflam inh, TDP1 cell noCPT, DT40 TDP1 CPT)
COc1ccccc1CNc1nc(NCc2ccccc2SC)c2sccc2n1	IL-1B inflam inh -99, TDP1 cell noCPT 6.5µM, DT40 TDP1 CPT 6.5µM (no result: VP16 counter, RORgamma inh, ELG1 DNA repair)
CC(=O)OCC1=C(C(=O)O)N2C(=O)C(NC(=O)CCCC(N)C(=O)O)C2SC1 (stereo unspecified)	DT40 TDP1 CPT inconclusive (no result: IL-1B inflam inh, ELG1 DNA repair)
CCOc1cc(CNCCc2ccccc2F)ccc1OC	TDP1 cell noCPT inconclusive, DT40 TDP1 CPT inconclusive
COc1ccc(NC(=O)c2oc3ccc(S(=O)(=O)N(C)C4CCCCC4)cc3c2C)cc1	TDP1 cell noCPT 8.2µM, DT40 TDP1 CPT 10µM (no result: VP16 counter, IL-1B inflam inh, RORgamma inh, ELG1 DNA repair)
Cc1ccccc1Cn1cnc2c(oc3ccccc32)c1=O	TDP1 cell noCPT inconclusive, RORgamma inh 3.98µM, ELG1 DNA repair inconclusive, DT40 TDP1 CPT inconclusive
COc1ccc(CNS(=O)(=O)c2cc3c(cc2C)N(C)CCO3)cc1	TDP1 cell noCPT 14.6µM, DT40 TDP1 CPT inconclusive
O=C1NC(=O)N(c2ccccc2)C(=O)/C1=C/c1ccoc1	DT40 TDP1 CPT inconclusive
Brc1ccc2[nH]cc(/C=N/N3CCCCC3)c2c1	IL-1B inflam inh -64.6, TDP1 cell noCPT 14.6µM, DT40 TDP1 CPT inconclusive
